The source made the active and inactive calls.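 Rule for the calls: active = inhibition above 20% together with a positive visual image hit; inconclusive = visual image hit but inhibition not above 20%; inactive = no visual image hit.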

This assay is described as follows: inhibitors of TNFa-induced NFkB p65 translocation, primary screen, imaging, HUVEC, MLSMR starter and 10KST1 sets (AID 438).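 For inhibition: signal is the nuclear over cytoplasmic p65 intensity ratio per well.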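 Note: compound added about 3h40 before a 20 min TNFalpha stimulation.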 The following applies: HUVEC TNFa-induced p65 nuclear translocation; cell count: measured here: nuclei count (cytotoxicity indicator), at 2.08 µM; inhibition: at 2 µM, stronger effect = higher value, 0% TNFa-plus-vehicle, 100% no-TNFa wells.
One may read the inhibition as the change of the read-out against control, counted positive when it falls. Turning to `N#CCCN1CCN(S(=O)(=O)c2ccc(S(=O)(=O)NC3CCCCC3)cc2)CC1`, the cell count is 645 and the inhibition is -2.4% (inactive).

Consider `CCCN(CCC)C(=O)c1c(C)[nH]c(C(=O)OCC)c1C`, for which the cell count was determined as 740 and the inhibition is 0.6% (inactive).

As to `c1ccc2c(c1)CC(N1CCCCC1)c1ccccc1N2` (stereo not drawn), the cell count was 631 and the inhibition is -6.3% (inactive).

`CCOC(=O)N1CCN(C(=O)CSc2nnc(Cc3ccccc3)o2)CC1`: the inhibition is -6.9% (inactive) and the cell count turned out to be 645.

For `COc1ccc(CCNS(=O)(=O)c2ccc3oc(C(=O)O)c(C)c3c2)cc1OC`, the cell count worked out at 612 and the inhibition is -11.4% (inactive).

For `Cc1cc(NC(=O)CSc2nc3c(c(=O)n2Cc2ccccc2)SC(C)C3)no1` (stereo not drawn), the cell count was 554 and the inhibition was 8% (inactive).

For the molecule `c1ccc(OCc2nc(-c3ccccc3)no2)cc1`, the inhibition is 2.6% (inactive) and the cell count was 300.

Take `CC1CCN(C(=O)CCNS(=O)(=O)c2ccccc2)CC1`: the inhibition is 0.4% (inactive) and the cell count worked out at 709.

`COc1ccccc1Oc1coc2c(CN3CCN(C)CC3)c(O)ccc2c1=O`: the cell count is 541 and the inhibition was -0.5% (inactive).

`CCS(=O)(=O)N1CCCC(C(=O)NCc2ccccc2Cl)C1` (stereo not drawn): the cell count stood at 257 and the inhibition was -1.9% (inactive).

With `Cc1ccc(NC(=O)c2ccco2)c(NC(=O)c2cccs2)c1`, the inhibition is 4.8% (inactive) and the cell count is 684.

`Cc1cccc(-n2nc3c(c2NC(=O)CCC2CCCCC2)CS(=O)C3)c1C` (stereo not drawn): the inhibition was -8.7% (inactive) and the cell count turned out to be 637.

Consider `Cc1nc(N)c(C#N)c(-c2cccnc2)c1C`, for which the cell count was found to be 494 and the inhibition is -14.5% (inactive).

In the case of `COc1ccc(N2CCN(C(=O)C(C)(C)Oc3ccc(Cl)cc3)CC2)cc1`, the cell count was found to be 651 and the inhibition was 5.8% (inactive).
